Test systems include HCT-15 colon; HT29 colon; SNB-75 CNS; U251 CNS; PC-3 prostate; SK-MEL-5 melanoma; UACC-62 melanoma; LOX IMVI melanoma; SK-MEL-28 melanoma; SK-MEL-2 melanoma; EKVX NSCLC; SN12C renal; UO-31 renal; TK-10 renal; ACHN renal; CAKI-1 renal; A498 renal; CCRF-CEM leukemia; MOLT-4 leukemia; SNB-19 CNS.
Common to all, as to experiment: NCI-60 one-dose screen, 48 h (100 = growth as untreated, 0 = no growth, -100 = all killed)
Common to all, as to settings: 10 µM unless noted

Structures are written as SMILES. Values joined by “and” are separate entries in the source; they are usually repeats but may differ in a detail not shown here. Equal values may be shown once. The panel holds about 83,000 compounds, 20% with a hit somewhere; the sample as a whole holds those more often.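 Treatment: one concentration, 48 hours, 96-well format. Scoring: percent growth, with anything below 10 considered active.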 Active and inactive are the calls of the source.

In the case of `COc1ccc2oc3cc(NCCN(C)C)ccc3c(=O)c2c1`, the growth with HCT-15 colon was 90.6% (inactive) and 67% (inactive); with HT29 colon it was 69.8% (inactive) and 53% (inactive); with SNB-75 CNS it was 87.2% (inactive) and 81.5% (inactive); in the test on U251 CNS, 76.7% (inactive); in the test on PC-3 prostate, 83.6% (inactive) and 70.9% (inactive); with SK-MEL-5 melanoma, 93.3% (inactive) and 75.5% (inactive). Besides, the growth is 100% (inactive) and 101% (inactive) in the test with UACC-62 melanoma; 83% (inactive) and 58.2% (inactive) in the test on LOX IMVI melanoma; 96.1% (inactive) and 91.3% (inactive) in the test with SK-MEL-28 melanoma; 108% (inactive) and 107% (inactive) with SK-MEL-2 melanoma; 85.9% (inactive) in the test with EKVX NSCLC; 81.7% (inactive) and 64.2% (inactive) in the test with SN12C renal. Besides, the growth with UO-31 renal was 82.9% (inactive) and 67.4% (inactive); in the test with TK-10 renal, 106% (inactive) and 98.9% (inactive); in the test with ACHN renal, 74.5% (inactive) and 58.9% (inactive); in the test with CAKI-1 renal it was 77.2% (inactive) and 63.5% (inactive); with A498 renal, 121% (inactive) and 85.7% (inactive); in the test with CCRF-CEM leukemia it was 70.3% (inactive). In addition, the growth with MOLT-4 leukemia was 80.3% (inactive) and 50.9% (inactive).

With `O=C1C(=O)c2ccccc2C(O)=C1CC=C(Cl)Cl`, the growth in the test on HCT-15 colon was 25.8% (inactive) and 30.7% (inactive); in the test with HT29 colon, 31.4% (inactive) and 34.8% (inactive); in the test with SNB-75 CNS it was 54.3% (inactive) and 57.4% (inactive); in the test on U251 CNS, 42.5% (inactive) and 42.8% (inactive); in the test with PC-3 prostate, 35.3% (inactive) and 40.9% (inactive); in the test with SK-MEL-5 melanoma, 48.4% (inactive) and 48.1% (inactive). For the same compound, the growth is 55.7% (inactive) and 60% (inactive) in the test on UACC-62 melanoma; 16.7% (inactive) and 27.4% (inactive) with LOX IMVI melanoma; 70.1% (inactive) with SK-MEL-28 melanoma; 89.2% (inactive) and 77.8% (inactive) in the test with SK-MEL-2 melanoma; 75.8% (inactive) with EKVX NSCLC; 68.8% (inactive) and 66.9% (inactive) in the test on SN12C renal. Further, the growth in the test on UO-31 renal was 55% (inactive) and 47.8% (inactive); in the test on TK-10 renal it was 75.8% (inactive) and 69.5% (inactive); in the test with CAKI-1 renal, 39.4% (inactive) and 30.8% (inactive); in the test with A498 renal, 81% (inactive) and 82.9% (inactive); in the test on CCRF-CEM leukemia, 44% (inactive) and 39.3% (inactive); in the test on MOLT-4 leukemia, 20.5% (inactive) and 23.4% (inactive).

With `COc1ccc(COC=O)cc1`, the growth in the test on HCT-15 colon is 107% (inactive); in the test on HT29 colon, 104% (inactive); in the test on SNB-75 CNS, 102% (inactive); in the test on SNB-19 CNS it was 114% (inactive); in the test on PC-3 prostate it was 99.9% (inactive); in the test with SK-MEL-5 melanoma it was 104% (inactive). In addition, the growth in the test with UACC-62 melanoma was 104% (inactive); in the test with LOX IMVI melanoma it was 100% (inactive); in the test with SK-MEL-2 melanoma, 108% (inactive); with SN12C renal it was 101% (inactive); in the test on UO-31 renal it was 92.5% (inactive); with TK-10 renal, 103% (inactive). Further, the growth with ACHN renal is 110% (inactive); with CAKI-1 renal it was 102% (inactive); in the test with A498 renal it was 105% (inactive); in the test on CCRF-CEM leukemia, 103% (inactive); in the test with MOLT-4 leukemia, 102% (inactive).

With `O=C1C=CC[C@H](/C=C/c2ccccc2)O1`, the growth with HCT-15 colon is 33.4% (inactive) and -52.8% (active); in the test on HT29 colon, 29.8% (inactive) and 28.4% (inactive); with SNB-75 CNS it was 53.8% (inactive) and 70.9% (inactive); in the test with U251 CNS, 12.8% (inactive) and -30% (active); in the test with PC-3 prostate, 20.2% (inactive) and 13% (inactive); in the test on SK-MEL-5 melanoma it was 31.7% (inactive) and -11.8% (active). Also, the growth in the test on UACC-62 melanoma was 81.7% (inactive) and 6.21% (active); with LOX IMVI melanoma, 5.77% (active) and -35.8% (active); in the test on SK-MEL-28 melanoma, 40.3% (inactive) and -22.5% (active); in the test on SK-MEL-2 melanoma, -21.8% (active) and -43.1% (active); with EKVX NSCLC, 54.5% (inactive) and 56.3% (inactive); in the test with SN12C renal it was 55.6% (inactive) and 9.16% (active). The growth with UO-31 renal is 38.8% (inactive) and 41% (inactive); with TK-10 renal it was 41.7% (inactive) and 22.3% (inactive); in the test with ACHN renal it was 33.4% (inactive) and -36.3% (active); with CAKI-1 renal, 11.4% (inactive) and 2.9% (active); in the test with A498 renal it was -18.3% (active) and -10.1% (active); with CCRF-CEM leukemia it was 12.5% (inactive) and -3.54% (active). In addition, the growth in the test with MOLT-4 leukemia was 3.44% (active) and -22.1% (active).

Consider `Cc1ccc(C(=O)c2ccc(C)cc2)cc1`, for which the growth with HCT-15 colon is 99.8% (inactive) and 102% (inactive); with HT29 colon, 95.4% (inactive) and 102% (inactive); with SNB-75 CNS, 86.4% (inactive) and 99.5% (inactive); with PC-3 prostate it was 95.8% (inactive) and 92.5% (inactive); in the test with SK-MEL-5 melanoma, 95.6% (inactive) and 100% (inactive); in the test with UACC-62 melanoma it was 92.7% (inactive) and 101% (inactive). Also, the growth was 100% (inactive) and 90.4% (inactive) in the test with LOX IMVI melanoma; 111% (inactive) and 106% (inactive) in the test on SK-MEL-28 melanoma; 98.5% (inactive) and 98.1% (inactive) in the test on SK-MEL-2 melanoma; 92.6% (inactive) and 103% (inactive) in the test with SN12C renal; 76.9% (inactive) and 98.3% (inactive) in the test on UO-31 renal; 101% (inactive) and 96.5% (inactive) with TK-10 renal. Moreover, the growth was 99.8% (inactive) and 107% (inactive) with ACHN renal; 93.4% (inactive) in the test with CAKI-1 renal; 96.4% (inactive) and 111% (inactive) in the test with A498 renal; 91.6% (inactive) and 93.3% (inactive) with CCRF-CEM leukemia; 82.5% (inactive) and 97.8% (inactive) with MOLT-4 leukemia.

As to `NNC(=O)Nc1ccccc1`, the growth was 99.8% (inactive) in the test with HCT-15 colon; 106% (inactive) with HT29 colon; 87.9% (inactive) in the test on SNB-75 CNS; 99.1% (inactive) with U251 CNS; 93.5% (inactive) in the test with PC-3 prostate; 101% (inactive) in the test on SK-MEL-5 melanoma. The growth is 94.3% (inactive) in the test with UACC-62 melanoma; 98.1% (inactive) with LOX IMVI melanoma; 109% (inactive) in the test on SK-MEL-28 melanoma; 106% (inactive) in the test on SK-MEL-2 melanoma; 96.2% (inactive) with EKVX NSCLC; 101% (inactive) with SN12C renal. Moreover, the growth was 90% (inactive) in the test on UO-31 renal; 110% (inactive) in the test with TK-10 renal; 100% (inactive) with ACHN renal; 96.1% (inactive) in the test with CAKI-1 renal; 85.2% (inactive) in the test with A498 renal; 104% (inactive) in the test on CCRF-CEM leukemia. Further, the growth in the test on MOLT-4 leukemia was 114% (inactive).

These data come from PubChem BioAssay (NCI).
